As a reminder, the inhibition is the drop in the measured response relative to a control, in per cent.

Each structure is given as a SMILES string. Unmarked numbers belong to inactive results. For some assays here: Entries with a potency or affinity are not part of this list. Active and inactive are the calls of the source. Unless noted, no rule for the calls is given here.

Experiment [1] in a line: antimalarial activity against Dd2 strain (AID 2302;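 active = growth inhibition above 50% at the single 2 µM test dose, taken to imply half-maximal potency below 2 µM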;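 also: 0% = DMSO untreated growth and 100% = chloroquine plus artemisinin killed control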). The settings on record: P. falciparum Dd2 in RBCs, LDH growth readout, 72 h; at 2 µM; hits give high values.
The nature of experiment [2]: human hepatoma cell viability loss – ATP luminescence, cytotoxicity control for P. falciparum antimalarial project, primary screen (AID 2303;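 active = inhibition above 50%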;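 also: 0% = DMSO wells and 100% = digitonin-killed cells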). Particulars: HepG2 viability, 24-48 h, at 10 µM, hits give high values.
The target of experiment [3] is L-lactate dehydrogenase (Plasmodium falciparum (isolate CDC / Honduras)) (UniProt Q27743). Briefly: PfLDH activity inhibition – cell lysate, 3D7 strain, counter-screen for P. falciparum growth inhibition project (AID 2304).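 Also: 0% = vehicle and 100% = reference inhibitor.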 Particulars: P. falciparum 3D7 crude extract, LDH APAD/NBT absorbance; at 2 µM; hits give high values. (In general: A counterscreen serves to expose hits that act by an unwanted route or on another target.)

Experiment [4] in a line: inhibition of 3D7 malaria parasite growth – strain 3D7 (AID 2306).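 Also: 0% = DMSO wells and 100% = chloroquine plus artemisinin control wells.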 Particulars: P. falciparum 3D7 erythrocytic growth, LDH absorbance, 72 h; at 2 µM; hits give high values.
Experiment [5] deals with Calcium-dependent protein kinase 1 (Plasmodium falciparum (isolate 3D7)) (UniProt P62344). Briefly: PfCDPK1 kinase inhibitors, biochemical, TCAMS library (AID 1159585; cut-off not given, nearly all actives have IC50 up to about 0.98 µM;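 also: inhibitors leave more ATP so luminescence rises with inhibition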). The settings on record: recombinant PfCDPK1, Kinase-Glo ATP depletion luminescence. (In general: In Kinase-Glo more light means more ATP remaining.)
Experiment [6] concerns the target Plasmodium falciparum protein kinase 6 (PK6, PF3D7_1337100) (UniProt Q8IDW1). Briefly: PfPK6 kinase inhibitors, biochemical, TCAMS library (AID 1159586). The settings on record: recombinant PfPK6, Kinase-Glo ATP depletion luminescence.
Experiment [7] deals with Protein kinase 7 (PK7), Plasmodium falciparum 3D7 (PF3D7_0213400) (UniProt Q7YTF7). Briefly: inhibition of Plasmodium PK7 catalytic activity – biochemical, TCAMS antimalarial set, Kinase-Glo luminescence (AID 1159587). Particulars: recombinant PfPK7, Kinase-Glo ATP depletion luminescence.
In experiment [8] the target is Calcium-dependent protein kinase 4 (Plasmodium falciparum (isolate 3D7)) (UniProt Q8IBS5). Briefly: PfCDPK4 kinase inhibitors, biochemical, TCAMS library (AID 1159588; cut-off not given, nearly all actives have IC50 up to about 0.91 µM). Particulars: recombinant PfCDPK4, Kinase-Glo ATP depletion luminescence.
Sequence of Calcium-dependent protein kinase 4 (Plasmodium falciparum (isolate 3D7)) (Q8IBS5 whole entry, looked up): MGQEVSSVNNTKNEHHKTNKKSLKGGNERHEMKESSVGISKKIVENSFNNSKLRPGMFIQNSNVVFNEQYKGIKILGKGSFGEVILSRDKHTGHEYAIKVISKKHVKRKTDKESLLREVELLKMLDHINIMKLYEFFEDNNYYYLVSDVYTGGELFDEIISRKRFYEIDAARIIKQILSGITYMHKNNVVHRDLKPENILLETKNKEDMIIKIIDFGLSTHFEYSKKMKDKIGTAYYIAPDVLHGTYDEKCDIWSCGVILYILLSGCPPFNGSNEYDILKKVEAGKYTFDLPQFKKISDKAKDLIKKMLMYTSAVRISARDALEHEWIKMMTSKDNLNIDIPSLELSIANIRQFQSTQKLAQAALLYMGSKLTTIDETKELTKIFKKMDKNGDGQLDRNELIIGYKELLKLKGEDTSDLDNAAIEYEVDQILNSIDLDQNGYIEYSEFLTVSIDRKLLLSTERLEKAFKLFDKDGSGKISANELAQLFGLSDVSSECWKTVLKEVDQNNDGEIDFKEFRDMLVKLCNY

Sequence of L-lactate dehydrogenase (Plasmodium falciparum (isolate CDC / Honduras)) (Q27743 whole entry, looked up): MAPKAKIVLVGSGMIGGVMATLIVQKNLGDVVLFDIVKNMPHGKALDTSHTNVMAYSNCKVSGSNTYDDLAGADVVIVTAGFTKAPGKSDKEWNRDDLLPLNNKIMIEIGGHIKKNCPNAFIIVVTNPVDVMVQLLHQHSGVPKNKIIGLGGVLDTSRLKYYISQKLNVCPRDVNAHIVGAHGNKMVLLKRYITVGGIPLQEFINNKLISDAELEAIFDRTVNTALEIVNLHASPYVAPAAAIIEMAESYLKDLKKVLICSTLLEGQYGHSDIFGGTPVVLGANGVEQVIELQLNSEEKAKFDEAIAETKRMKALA
Sequence of Calcium-dependent protein kinase 1 (Plasmodium falciparum (isolate 3D7)) (P62344 whole entry, looked up): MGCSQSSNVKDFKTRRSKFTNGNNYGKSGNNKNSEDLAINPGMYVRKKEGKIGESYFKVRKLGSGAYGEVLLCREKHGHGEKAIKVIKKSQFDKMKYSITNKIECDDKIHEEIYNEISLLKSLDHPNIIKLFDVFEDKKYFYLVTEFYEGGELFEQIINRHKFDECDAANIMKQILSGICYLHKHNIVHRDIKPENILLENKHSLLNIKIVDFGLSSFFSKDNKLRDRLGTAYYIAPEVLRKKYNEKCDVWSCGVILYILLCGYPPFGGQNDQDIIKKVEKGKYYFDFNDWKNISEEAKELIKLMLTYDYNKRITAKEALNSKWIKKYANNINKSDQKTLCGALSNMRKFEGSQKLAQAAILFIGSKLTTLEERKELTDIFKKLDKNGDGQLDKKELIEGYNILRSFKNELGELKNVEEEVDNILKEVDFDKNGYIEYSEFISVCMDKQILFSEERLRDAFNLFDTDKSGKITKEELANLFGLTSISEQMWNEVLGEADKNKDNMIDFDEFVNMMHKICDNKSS
Sequence of Plasmodium falciparum protein kinase 6 (PK6, PF3D7_1337100) (Q8IDW1 1-305): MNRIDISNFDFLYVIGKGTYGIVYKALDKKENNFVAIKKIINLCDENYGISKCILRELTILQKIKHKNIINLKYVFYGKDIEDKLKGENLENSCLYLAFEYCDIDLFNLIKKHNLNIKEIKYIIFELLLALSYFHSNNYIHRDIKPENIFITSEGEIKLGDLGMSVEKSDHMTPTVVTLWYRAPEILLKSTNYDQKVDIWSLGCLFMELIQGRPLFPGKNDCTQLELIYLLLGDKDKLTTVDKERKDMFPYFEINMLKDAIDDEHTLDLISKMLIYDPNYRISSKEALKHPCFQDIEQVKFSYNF
Sequence of Protein kinase 7 (PK7), Plasmodium falciparum 3D7 (PF3D7_0213400) (Q7YTF7 1-343): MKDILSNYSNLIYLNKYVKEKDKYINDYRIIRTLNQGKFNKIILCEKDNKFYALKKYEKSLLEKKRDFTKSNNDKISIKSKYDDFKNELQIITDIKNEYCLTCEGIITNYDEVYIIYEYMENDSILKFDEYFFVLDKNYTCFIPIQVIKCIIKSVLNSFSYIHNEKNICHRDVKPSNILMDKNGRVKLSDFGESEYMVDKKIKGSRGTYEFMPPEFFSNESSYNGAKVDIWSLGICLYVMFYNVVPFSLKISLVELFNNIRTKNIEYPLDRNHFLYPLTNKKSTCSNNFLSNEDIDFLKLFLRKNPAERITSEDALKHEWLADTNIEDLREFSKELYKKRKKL

`O=S(=O)(NCCN1CCCC1)c1cccc(-c2ccc(CNCc3ccccc3)cc2)c1`: the growth inhibition in experiment [1] was 41%; in experiment [4], 95% (active). Moreover, the results for the inhibition in experiment [2] and in experiment [3] were 54% (active) and -8%, respectively. In addition, the result in experiment [5], in experiment [6], in experiment [7] and in experiment [8] was inactive.

For `Cc1csc2nc(-c3ccccn3)nc(Nc3ccncn3)c12`, the results for the growth inhibition in experiment [1] and in experiment [4] were 85% (active) and 97% (active), respectively. In addition, the inhibition in experiment [2] is 47%; in experiment [3], -3%. Further, the result in experiment [5], in experiment [6], in experiment [7] and in experiment [8] was inactive.

Turning to `O=C(NC1CCN(Cc2ccccc2)C1)c1ccc(Nc2ccc(Br)cc2)nc1` (configuration not stated), the growth inhibition in experiment [1] is 21%; in experiment [4], 94% (active). Besides, the inhibition in experiment [2] is 19%; in experiment [3], -1%. The outcome in experiment [5], in experiment [6], in experiment [7] and in experiment [8] was inactive.

For `COc1ccc(CNc2nccc3ccc(-c4ccc(N)nc4)cc23)cc1`, the growth inhibition was 49% in experiment [1] and 93% (active) in experiment [4]. The inhibition was 7% in experiment [2] and 2% in experiment [3]. For the same compound, the outcome in experiment [5], in experiment [6], in experiment [7] and in experiment [8] was inactive.

For `COc1ccc(OC)c(NC(=O)CSc2nc(-c3ccccc3Cl)ns2)c1`, the growth inhibition was 32% in experiment [1] and 95% (active) in experiment [4]. For the same compound, the inhibition was -8% in experiment [2] and -1% in experiment [3]. The outcome in experiment [5], in experiment [6], in experiment [7] and in experiment [8] was inactive.

On to `COc1ccc(CN2CCN(CCCCNC(=O)c3ccc(NC(=O)c4ccc(Cl)cc4)cc3)CC2)c(OC)c1`, for which the growth inhibition in experiment [1] was 0%; in experiment [4], 94% (active). In addition, the inhibition in experiment [2] was 25%; in experiment [3], -6%. For the same compound, the outcome in experiment [5], in experiment [6], in experiment [7] and in experiment [8] was inactive.

With `NC1=NC(c2ccccc2)N(c2ccc(Cl)c(Cl)c2)C(N)=N1` (configuration not stated), the figures for the growth inhibition in experiment [1] and in experiment [4] were 0% and 94% (active), respectively. The inhibition in experiment [2] is 13%; in experiment [3], -2%. Also, the outcome in experiment [5], in experiment [6], in experiment [7] and in experiment [8] was inactive.

On to `COc1cccc(CC(=O)NC2CCN(c3ccnc4cc(Cl)ccc34)C2)c1` (configuration not stated), for which the growth inhibition is 85% (active) in experiment [1] and 101% (active) in experiment [4]. Also, the inhibition was 9% in experiment [2] and -2% in experiment [3]. For the same compound, the result in experiment [5], in experiment [6], in experiment [7] and in experiment [8] was inactive.

Turning to `O=C(Nc1ccccc1)N(Cc1cccc(-c2ccc(CNC3CCCC3)cc2)c1)C1CCN(Cc2ccccc2)CC1`, the values for the growth inhibition in experiment [1] and in experiment [4] were 96% (active) and 101% (active), respectively. The inhibition is 100% (active) in experiment [2] and 8% in experiment [3]. Moreover, the result in experiment [5], in experiment [6], in experiment [7] and in experiment [8] was inactive.

Take `CN1CCN(c2cc3c(cc2Cl)CCN3C(=O)Cc2ccc(NC(=O)Nc3cccc4ccccc34)cc2)CC1`: the growth inhibition is 18% in experiment [1] and 92% (active) in experiment [4]. Also, the inhibition in experiment [2] is 12%; in experiment [3] it was -11%. The outcome in experiment [5], in experiment [6], in experiment [7] and in experiment [8] was inactive.

For the compound `C[C@H](NC(=O)c1c(CN2CCN(C(=O)C(C)(C)C)CC2)c(-c2cccs2)nc2ccccc12)C1CCCCC1`, the growth inhibition in experiment [1] is 62% (active); in experiment [4], 89% (active). Further, the inhibition in experiment [2] is 2%; in experiment [3], 3%. Besides, the outcome in experiment [5], in experiment [6], in experiment [7] and in experiment [8] was inactive.

For `CCCCCCC(C)c1cc(OCCN(CC)CC)c2c(c1)OC(C)(C)C=C2c1ccncc1` (configuration not stated), the growth inhibition in experiment [1] is 71% (active); in experiment [4], 90% (active). Besides, the values for the inhibition in experiment [2] and in experiment [3] were 14% and -1%, respectively. Besides, the result in experiment [5], in experiment [6], in experiment [7] and in experiment [8] was inactive.

Regarding `Oc1ccc(C2CNCCc3c2cc(O)c(OCc2ccccc2)c3Cl)cc1` (configuration not stated), the results for the growth inhibition in experiment [1] and in experiment [4] were 8% and 98% (active), respectively. The values for the inhibition in experiment [2] and in experiment [3] were 14% and 5%, respectively. Moreover, the outcome in experiment [5], in experiment [6], in experiment [7] and in experiment [8] was inactive.

On to `COc1ccc(CCN(C)CCOc2ccc(NC(=O)COc3ccc4sc5ccccc5c(=O)c4c3)cc2)cc1OC`, for which the growth inhibition is 91% (active) in experiment [1] and 100% (active) in experiment [4]. Further, the inhibition was 99% (active) in experiment [2] and -1% in experiment [3]. Further, the outcome in experiment [5], in experiment [6], in experiment [7] and in experiment [8] was inactive.

Turning to `CC(C)Cc1ccc(N2CCN(CCCCNC(=O)c3ccc(NC(=O)c4ccc(Cl)c(Cl)c4)cc3)CC2)cc1`, the values for the growth inhibition in experiment [1] and in experiment [4] were 25% and 94% (active), respectively. For the same compound, the inhibition was 21% in experiment [2] and 0% in experiment [3]. The outcome in experiment [5], in experiment [6], in experiment [7] and in experiment [8] was inactive.

As to `Clc1ccc(CNc2ccnc(NCc3ccc4c(c3)OCCCO4)n2)c(Cl)c1`, the growth inhibition was 20% in experiment [1] and 94% (active) in experiment [4]. Moreover, the inhibition in experiment [2] is 50% (active); in experiment [3] it was -2%. The result in experiment [5], in experiment [6], in experiment [7] and in experiment [8] was inactive.

As for `CC1(C)N=C(N)N=C(N)N1OCCOc1ccc2ccccc2c1`, the growth inhibition in experiment [1] was 96% (active); in experiment [4] it was 93% (active). For the same compound, the inhibition was 70% (active) in experiment [2] and 5% in experiment [3]. For the same compound, the outcome in experiment [5], in experiment [6], in experiment [7] and in experiment [8] was inactive.

With `c1ccc(-c2ccc(CNCc3ccc(-c4cccc(-c5nc6ccccc6[nH]5)c4)cc3)s2)nc1`, the growth inhibition in experiment [1] was 80% (active); in experiment [4], 98% (active). For the same compound, the inhibition in experiment [2] was 48%; in experiment [3], -1%. The outcome in experiment [5], in experiment [6], in experiment [7] and in experiment [8] was inactive.

On to `Cc1cc(N[C@@H](Cc2ccccc2)C(=O)NC2CCCC2)nc(NCCCOC(C)C)n1`, for which the growth inhibition was 43% in experiment [1] and 92% (active) in experiment [4]. Moreover, the inhibition in experiment [2] is -4%; in experiment [3], -3%. Moreover, the outcome in experiment [5], in experiment [6], in experiment [7] and in experiment [8] was inactive.

These data come from PubChem BioAssay.
